The source of these data is PubChem BioAssay AID924 (National Center for Advancing Translational Sciences (NCATS), 2007).

The whole screen tested about 130,000 compounds, of which about 1,200 (0.92%) were called active. Another 3% or so got no clear call; they are omitted. The sample holds actives, similar compounds and a random draw of the others, so the mix is not that of the screen. Unmarked numbers belong to inactive results. Calls come from the whole dose curve; as a rule, active = well fitted cell-killing curve with a large enough effect; inconclusive = small, poorly fitted or top-dose-only effect; inactive = no such curve, though single readings can be large or run the other way.
Potency is the fitted concentration of half-maximal effect.

The experiment in a line: qHTS Screen for Compounds that Selectively Target Cancer Cells with p53 Mutations: Cytotoxicity of p53ts Cells at the Permissive Temperature.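 For activity change, negative = cytotoxicity: 0% = DMSO and -100% = full killing by reference compound.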 Note: nearly all actives have a fitted effect of over 55% in size. As to conditions: H1299-p53A138V at 32C, ATP luminescence viability, 24 h; series mostly up to 46.1 µM; activity change, negative = cytotoxicity: at the top concentration. The text has this: NIH Chemical Genomics Center [NCGC] NIH Molecular Libraries Screening Centers Network [MLSCN] MLSCN Grant: 1 X01 MH079844-01 Assay Submitter (PI): Dr. SUN, YI, University of Michigan NCGC Assay Overview: Synthetic Lethal Screen for Compounds to Kill Cancer Cells with p53 Mutation. Tumor suppressor gene p53 serves as a major cellular barrier against tumorigenesis. […] The goal of this screening is to identify small molecule probes that selectively kill cancer cells with mutations in p53. This screening was carried out using two lines of H1299 lung cancer cells. The H1299-p53 A138V line express a temperature sensitive p53 mutant (p53ts) in which the mutant p53 protein (A138V) is in the mutant confirmation when grown at 39C (the nonpermissive temperature) and in the wild type conformation when grown at 32C (the permissive temperature). A H1299-neo line (p53 null) grown at both 39C and 32C were used as counter-screens to filter out false positive associated with temperature shifting. The small molecular compounds that selectively target mutant p53-containing cancer cells were selected as candidate probes for further study. A cytotoxicity assay based on the measurement of ATP contents in cells was used in this screen. Concentration-responses of all the compounds in the library collection were determined in qHTS using the cell lines and temperature conditions as above.
NCGC Assay Protocol Summary: Both the H1299-p53A138V and H1299-neo cell lines were provided by Dr.Yi Sun, a PI at the University Michigan. The cells were maintained and cultured at 37C. The resuspended frozen cells were used to plate the cells in the 1536-well assay plates at a density of 600 cells per well in 5 ul medium. The assay plates with the cells were incubated at 37C for 16 to 30 hours before the experiments. The library compounds in DMSO solution were added to the cells in assay plates and incubated 24 hours at 39C (for mutant p53 conformation) or 32C (for normal p53 conformation as control). An ATP_lite assay kit (PerkinElmer) was used to determine the cell viability. Tomaxifen (100uM) was used as the positive control for cell killing. Data were normalized to the controls for basal activity (DMSO only) and 100% killing (100uM tamoxifen). AC50 values were determined from concentration-response data modeled with the standard Hill equation. P53 assay protocol: 1. Reagent; 5 uL H1299-p53A138V or H1299-neo cell cells/well 2. Time; overnight; 37C incubation 3. Compounds; 23 nL; 5.9 nM to 46 uM 4. Controls; 23 nL; Tamoxifen 100 uM 5. Time; 24 hr; 37C incubation 6. Reagent; 3 uL; ATP_Lite reagent 7. Time; 20 min; Room Temperature 8. Detection; Luminescence; Viewlux plate reader Keywords: p53, synthetic lethal, cancer, cell viability, cytotoxicity, H1299 cell line, luminescence, MLSMR, MLSCN, NIH Roadmap, qHTS, NCGC
(In general: qHTS replaces the single test concentration by a dilution series.)
For `Cc1ccc(NC(=O)c2nc(S(=O)(=O)Cc3cccc(C)c3)ncc2Cl)cc1`, the Potency is 17.8 µM (active).

Regarding `COc1ccccc1CN1CCC(CNC(=O)c2cnn(-c3ccccc3Cl)c2C2CCN(C(=O)OC(C)(C)C)CC2)CC1`, the “activity change, negative = cytotoxicity” value is 1.28%.

Consider `CCOC(=O)N1CCc2c(sc(NCc3cccc(F)c3)c2C(=O)Nc2ccccc2OCC)C1`, for which the “activity change, negative = cytotoxicity” value was 19.6%.

For the compound `Cc1ccc(S(=O)(=O)c2nc(-c3ccco3)oc2SCC(=O)Nc2ccc(F)cc2)cc1`, the “activity change, negative = cytotoxicity” value was -9.87%.

Take `CC(C)S(=O)(=O)c1oc(-c2ccc(F)cc2)nc1S(=O)(=O)c1ccc(F)cc1`: the Potency is 5.01 µM (active).

Turning to `CC(=O)c1ccc(NC(=O)c2nc(-c3ccc(C)cc3)n3c2CCCCC3)cc1`, the “activity change, negative = cytotoxicity” value was 8.72%.

Consider `Cc1ccnc(NC(=O)c2ccc(NC(=O)c3ccco3)cc2)c1`, for which the “activity change, negative = cytotoxicity” value is -29.1%.

As to `C/C(=C\C(=O)c1cccnc1)Nc1ccc(C)c(C)c1`, the “activity change, negative = cytotoxicity” value is -22.1%.

With `COc1ccc(CNC(=O)c2ccc(NC(=O)N3CC4CCCN4c4ccccc43)cc2)cc1` (stereo unspecified), the “activity change, negative = cytotoxicity” value was -3.58%.

For the compound `O=C(Nc1cc(C(F)(F)F)ccc1Cl)c1ccc2c(c1)CCN2S(=O)(=O)c1ccccc1`, the “activity change, negative = cytotoxicity” value was 4.42%.

As to `COc1ccc(OCC(=O)Nc2cccc(C(=O)OCc3cc(=O)n4nc(C)sc4n3)c2)cc1`, the “activity change, negative = cytotoxicity” value was -8.09%.

`CCn1cc(C(=O)NCCc2ccccc2)c(=O)c2cc(S(=O)(=O)N3CCCCCC3)ccc21`: the “activity change, negative = cytotoxicity” value was 15.6%.

Regarding `CC(C)(C)c1csc(NC2=NS(=O)(=O)c3ccccc32)n1`, the Potency is 12.6 µM (active).

Turning to `CCN1CCN(Cc2c(O)ccc3oc(C)c(C(=O)Nc4ccc(C)cc4C)c23)CC1`, the “activity change, negative = cytotoxicity” value was 9.54%.

Turning to `CCOc1ccccc1NC(=O)c1ccc2c(c1)CCN2S(=O)(=O)c1ccc(C)cc1`, the “activity change, negative = cytotoxicity” value is 7.8%.

Take `COc1cc(OC)c(OC)cc1/C=C/c1nc2cc3ccccc3cc2c(=O)n1-c1ccc(F)c(Cl)c1`: the “activity change, negative = cytotoxicity” value is 4.14%.

In the case of `CC1(C)CC(=O)c2cc(OCC(=O)NCC3CCCO3)ccc2O1` (stereo unspecified), the “activity change, negative = cytotoxicity” value was -7.04%.

Consider `COc1ccc(NC(=O)c2sc3nc[nH]c(=O)c3c2C)cc1`, for which the “activity change, negative = cytotoxicity” value was 2.8%.

Consider `CCn1c(CN2CCC(C)CC2)nc2cc(NC(=O)c3ccccc3[N+](=O)[O-])ccc21`, for which the “activity change, negative = cytotoxicity” value is 2.93%.

For `COC(=O)c1cc(NC(=O)CCc2c(C)nc3c4c(C)cc(C)nc4nn3c2C)cc(C(=O)OC)c1`, the “activity change, negative = cytotoxicity” value is 8.69%.

For `COc1ccc(Cn2ccnc2SCC(=O)NCc2ccco2)cc1`, the “activity change, negative = cytotoxicity” value was -3.47%.

As for `CCNC(=O)c1cc2n(n1)CCCN(Cc1ccc(C)cc1)C2=O`, the “activity change, negative = cytotoxicity” value is 4.64%.

Regarding `COC(=O)c1sc(NC(=O)c2ccc(OC)cc2OC)nc1C`, the Potency was 0.398 µM (active).

`O=C(Nc1cc(C(F)(F)F)ccc1Cl)c1nc2ccccc2nc1N1CCCCC1`: the “activity change, negative = cytotoxicity” value was -6.02%.

Turning to `Cc1ccsc1C(=O)OCC(=O)c1cc2ccccc2o1`, the “activity change, negative = cytotoxicity” value is -15.9%.

In the case of `COc1c2c(cc3occ(-c4ccc5c(c4)OCO5)c(=O)c13)OC(C)(C)C=C2`, the Potency was 10 µM (active).

Take `CCCCS(=O)(=O)c1oc(-c2cccs2)nc1S(=O)(=O)c1ccccc1`: the Potency was 17.8 µM (active).

In the case of `CCOc1ccc(-c2nnc(-c3ccco3)o2)cc1`, the Potency was 10 µM (active).

For the compound `CCOc1ccc(NC(=O)CN(Cc2ccccc2)S(=O)(=O)c2ccc(Cl)cc2)cc1`, the “activity change, negative = cytotoxicity” value was -9.94%.

As to `O=C(c1ccc(Cl)cc1)n1nc(-c2cccnc2)nc1NCc1ccc(F)cc1`, the “activity change, negative = cytotoxicity” value was 12.6%.

Take `CCOc1ccc(CNCCSc2nnnn2C)cc1`: the “activity change, negative = cytotoxicity” value was -5.3%.

Regarding `Cn1c(-c2ccco2)nc2cc3ccccc3cc21`, the Potency was 1.26 µM (active).

Take `Cc1[nH]c2ccccc2c1C(c1ccccc1)c1cccs1` (stereo unspecified): the “activity change, negative = cytotoxicity” value is 3.42%.

Take `CCC(=O)NC(=Nc1nc2ccccc2s1)NC(=O)CC`: the Potency is 15.8 µM (active).

On to `COc1ccc(CCNC(=O)c2cc(-c3ccc4c(c3)OCO4)on2)cc1OC`, for which the “activity change, negative = cytotoxicity” value is -7.31%.

For the compound `CCC(CC)c1nnc(NS(=O)(=O)Cc2ccccc2)s1`, the “activity change, negative = cytotoxicity” value is 4.53%.

For `CCOc1cc(C2c3c(-c4ccc(Br)cc4)n[nH]c3C(=O)N2c2ccc(Cl)cc2)ccc1O` (stereo unspecified), the “activity change, negative = cytotoxicity” value is 14.7%.

In the case of `CCc1ccc(NC(=O)CN2C(=O)C(c3ccccc3)=NC23CCCCCC3)cc1`, the “activity change, negative = cytotoxicity” value is 12.1%.

`Cc1c(Cl)cccc1NC(=O)c1noc2c1CCCC2`: the “activity change, negative = cytotoxicity” value was -24.1%.

Turning to `O=C(CCSCc1ccccc1F)N1CCN(c2ccc(Cl)cc2)CC1`, the “activity change, negative = cytotoxicity” value is -8.82%.

With `CCc1ccc(CNC(=O)c2cc3cc4ccc(OC)cc4nc3o2)cc1`, the “activity change, negative = cytotoxicity” value is 3.47%.

With `COc1c(Cl)cc(C(=O)N(Cc2ccccc2F)C2CCS(=O)(=O)C2)cc1Cl` (stereo unspecified), the “activity change, negative = cytotoxicity” value was 0.249%.

`O=C(Nc1cccc(NC(=O)c2ccc(Br)cc2)c1)c1ccccc1`: the “activity change, negative = cytotoxicity” value is -4.77%.

`COc1ccccc1NC(=O)C(=O)c1cc(C)n(-c2ccccc2F)c1C`: the “activity change, negative = cytotoxicity” value was 1.04%.

As to `CCN(CC)S(=O)(=O)c1cccc(C(=O)Nc2ccccc2)c1`, the “activity change, negative = cytotoxicity” value was -19.7%.

As for `Cc1ccc(Cl)cc1NC(=O)CCS(=O)(=O)c1ccc(Br)s1`, the “activity change, negative = cytotoxicity” value was 6.48%.

For `CC(=O)Nc1ccc(NC(=O)c2cc3sccc3n2Cc2ccc(F)cc2)cc1`, the “activity change, negative = cytotoxicity” value was -24.9%.

In the case of `COc1ccc(NC(=O)NC(C)c2c(-n3cccc3)sc(C)c2C)cc1OC` (stereo unspecified), the “activity change, negative = cytotoxicity” value is 21.5%.

For `CCOc1ccc(NC(=O)c2ncoc2-c2ccco2)cc1`, the Potency was 12.6 µM (active).

Take `O=C(Nc1cccnc1)c1ccc2c(c1)OCO2`: the “activity change, negative = cytotoxicity” value is -11.3%.

Consider `CCC(=O)N1c2ccccc2CC1C(=O)N1CCN(c2cccc(OC)c2)CC1` (stereo unspecified), for which the “activity change, negative = cytotoxicity” value is 1.92%.
